This excerpt belongs to a sample that is enriched for hits.
Methyltransferases = Primary Screen for Target Class Profiling of Small Molecule Inhibitors of Methyltransferases; purified enzyme, MTase-Glo SAH luminescence; hits give low values; calls only at 40 µM; 3.9% of 25,000 active; AID 1745853, 2022; call rule not given here
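Each enzyme was reacted with SAM and its substrate, with compounds tested once at 40 uM; SAH formed was read by MTase-Glo luminescence.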
* hit, by the source's call; i = inactive; + = active, no number; ! = not confirmed by another sample. On the % scale 0 is the no-effect control and ±100 the full control effect.

SMILES	Methyltransferases
COc1cccc(-n2nc(C(=O)O)cc2-c2ccc(C3CCCCC3)c(Cl)c2)c1	+
COCC(=O)N[C@@H]1CN(C2CCOCC2)CC[C@@H]1CO	i
CCC(C)NC(=O)c1ccc2c(=O)n(C)c3nnc(SCc4cccc(OC)c4)n3c2c1 (stereo unspecified)	i
CC(C)CCn1c(=O)c2ccc(C(=O)NCC(C)C)cc2n2c(=O)n(C)nc12	i
CCCCN1CCN(C(=O)C2(c3ccc(NS(C)(=O)=O)cc3)CCCCC2)CC1	i
COCCN1CC(CO)C2(CCN(C3CCN(C(C)=O)CC3)CC2)C1 (stereo unspecified)	i
C[C@]12C=CC(=O)C=C1CC[C@@H]1C2=CC[C@]2(C)[C@@H](C(=O)CN3CCN(c4cc(N5CCCC5)nc(N5CCCC5)n4)CC3)CC[C@@H]12	i
Cc1ccc(-c2nnc3n(CCc4ccccc4)c(=O)c4ccccc4n23)cc1	i
CC1(C)CCC[C@]2(C)C1CC=C(CO)[C@H]2CC/C(=C/CO)CO (stereo partly specified)	i
CC(C)COC(=O)c1ccc2c(c1)C1C=CCC1C(c1ccc(F)cc1)N2 (stereo unspecified)	i
c1ccc(Cc2ncc3c(n2)CCNCC3)cc1	i
O=C1c2ccccc2C(=O)c2c1cccc2S(=O)(=O)Nc1ccc(Cl)cc1	+
C=C(C)C(=O)O[C@H]1[C@H]2C(=C)C(=O)O[C@@H]2/C=C(\CO)CC/C=C(/C=O)[C@@H]1O	i
Cc1cc(C(=O)NC[C@@H]2OC[C@@]3(C)[C@H]4CC[C@@H](O)[C@@H](CC(=O)N5CCCC5)[C@]4(C)CC[C@H]3O2)no1	i
CC(C)Cn1c(=O)c2ccc(C(=O)NC(C)C)cc2n2c(SCc3c(F)cccc3Cl)nnc12	i
CN(C)CCCN1c2ccccc2Sc2ccc(Cl)cc21	i
CC(C)=CCCC1(C)/C=C/C(OC(=O)C=C(C)C)C(C)(O)/C=C/C(=O)/C(CO)=C\C1 (stereo unspecified)	i
NC(=O)c1cccc2cn(-c3ccc(C4CCCNC4)cc3)nc12 (stereo unspecified)	+
COc1ccccc1-c1ccc(C(=O)N2CCC(NC(=O)Cc3ccc(F)cc3)CC2)cc1	i
CCN(CC)CCCC(C)Nc1c2ccc(Cl)cc2nc2ccc(OC)cc12 (stereo unspecified)	+!
CC1=C2C[C@H]3OC(=O)[C@H](O)[C@@]4(O)[C@@H](C)[C@@H](O)[C@H](O)C([C@@]2(C)[C@H](O)[C@@H](O)C1)[C@@]34C (stereo partly specified)	i
CC(C)C1(O)NC(=O)C(CC2(O)c3ccccc3N3C(=O)C(C)(C)NC32)n2c1nc1ccccc1c2=O (stereo unspecified)	i
Cc1cnc(Nc2ccc(OCCN3CCCC3)cc2)nc1Nc1cccc(S(=O)(=O)NC(C)(C)C)c1	+!
CCN(CC)CCN(Cc1ccc(-c2ccc(C(F)(F)F)cc2)cc1)C(=O)Cn1c(SCc2ccc(F)cc2)nc(=O)c2c1CCC2	+
CC1=C2C3OC(=O)C(C)C3(O)CCC2(C)CCC1=O (stereo unspecified)	i
SMILES	Methyltransferases
C=CC(C)(O)CC/C=C(\C)COC1O[C@H](CO)[C@@H](O)[C@H](O)[C@H]1O (stereo partly specified)	+
C[C@@H]1O[C@@H](O[C@H]2[C@H](O[C@H]3[C@H](O[C@H]4CC[C@@]5(C)C(CC[C@]6(C)C5CC=C5[C@@H]7CC(C)(C)C[C@@H](O)[C@]7(C)CC[C@]56C)[C@@]4(C)CO)O[C@H](C(=O)O)[C@@H](O)[C@@H]3O)O[C@H](C(=O)O)[C@H](O)[C@@H]2O)[C@H](O)[C@H](O)[C@H]1O (stereo partly specified)	i
O=C(/C=C/c1ccc(O)cc1)OCC1=CC2OC(=O)C3=CO[C@@H](O[C@@H]4O[C@H](CO)[C@@H](O)[C@H](O)[C@H]4O)[C@H]1[C@@H]32 (stereo partly specified)	i
O=C(CCC1CCN(S(=O)(=O)c2ccc(F)cc2)CC1)NC1CCCC1	i
COc1cc(-c2cc(-c3cccc(O)c3)cnc2N)cc(OC)c1OC	i
CC1(C(=O)NC2CCCCCCC2)Cn2c(cc3occc32)C(=O)N1Cc1ccccc1Cl (stereo unspecified)	i
COc1cccc(NC(=O)C2(C)CCc3cnc(NCc4ccccc4)nc32)c1 (stereo unspecified)	i
N#Cc1cnc2c(Cl)cc(NCc3cn(CCN4CCCCCC4)nn3)cc2c1Nc1ccc(F)c(Cl)c1	+
Clc1ccc(C(c2ccc(Cl)cc2)n2cc[n+](CC(OCc3ccc(Cl)cc3Cl)c3ccc(Cl)cc3Cl)c2)cc1 (stereo unspecified)	+
COc1cccc(C2c3cccn3-c3sc4c(c3CN2C(=O)NCc2ccc(F)cc2)CCCC4)c1 (stereo unspecified)	i
COC(=O)C1=COC(OC2OC(CO)C(O)C(O)C2O)C2C(C)C(OC(C)=O)C(OC(=O)c3ccccc3)C12 (stereo unspecified)	i
Cc1cc(NS(=O)(=O)c2ccc3c(c2)n(C)c(=O)n3C)ccc1Br	i
COc1cccc(S(=O)(=O)N2CCC(Cc3nncn3C(C)C)CC2)c1	i
CCc1cc2c(cc3n2CC(C)(C(=O)NC2CCC(C)CC2)N(Cc2ccco2)C3=O)s1 (stereo unspecified)	i
COc1ccccc1-c1nc2nccc(-c3cc(OC)c(OC)c(OC)c3)n2n1	i
C=C1C(=O)OC2CC3(C)C(CC12)C(C)=CC(O)C3OC(C)=O (stereo unspecified)	+
CC1(C(=O)NC2CCCCCC2)Cn2c(nc3ccccc32)C(=O)N1Cc1ccccc1F (stereo unspecified)	i
Nc1nc(NCC2CCC(CNS(=O)(=O)c3cccc4ccccc34)CC2)nc2ccccc12 (stereo unspecified)	+
NCCOc1cc(C(=O)Nc2cc(OCCN)c3ccccc3n2)nc(C(=O)Nc2cc(OCCN)c3ccccc3n2)c1	+
COCC(NC(=O)c1ccc2nc(C3CCCCC3)oc2c1)c1ccnn1C (stereo unspecified)	i
OCCN1CCN(c2ccc(-c3nc(-c4cccc(C(F)(F)F)c4)no3)cn2)CC1	i
CCN1CCN(Cc2ccc(NC(=O)c3ccc(C)c(NC(=O)c4cncc(-c5cccs5)c4)c3)cc2C(F)(F)F)CC1	i
C=Cc1cc(O)cc2nc(-c3ccc(O)c(F)c3)oc12	+
Cc1ccccc1CSc1nnc2n(Cc3ccccc3)c(=O)c3ccc(C(=O)NC(C)C)cc3n12	i
O=C(Nc1ccc(OC(F)(F)F)cc1)c1sccc1NCc1ccnc2ccccc12	i
SMILES	Methyltransferases
O=C(c1ccncc1)N1CCC(Nc2cccnc2)C1 (stereo unspecified)	i
COc1ccccc1CN1C(=O)c2ccc(-c3ccco3)n2CC1(C)C(=O)NC1CCCCCCC1 (stereo unspecified)	i
Cn1c(C(=O)Nc2ccc3c(c2)OCO3)cc2c1CCN(Cc1cccc(F)c1)C2	i
CCOc1ccc(N2C(=O)Cn3cccc3C2C(=O)NC2CCCC(C)C2C)cc1 (stereo unspecified)	i
CCOC(=O)c1cc2n(n1)CC(C)(C(=O)NCc1ccc(C)cc1)N(c1ccc3c(c1)OCO3)C2=O (stereo unspecified)	i
C=CCc1ccc(O[C@@H]2O[C@H](CO)[C@@H](O)[C@H](O)[C@H]2O)c(O[C@@H]2O[C@H](CO)[C@@H](O)[C@H](O)[C@H]2O)c1	i
CCn1cc(-c2ccc(Cl)cc2)cc1C(=O)N1CCN(c2ccccn2)CC1	i
CC(C)C(=O)N1CCN(CCn2nc3n(c2=O)CCCC3)CC1	i
CC[C@@]1(O)CCN(C(=O)CCc2nc(-c3ccncc3)no2)C[C@H]1O	i
CCc1cc(=O)n(CC(=O)Nc2ccccc2OC)c(N2CCOCC2)n1	i
CCCn1c(=O)c2ccccc2n2c(=O)n(CC(=O)N3CCN(c4ccc(F)cc4)CC3)nc12	i
CN(C)Cc1cc(CC2(NCc3cccc4c3OCO4)COC2)no1	i
CC(C)NC(=O)CCn1ccc2cc(S(=O)(=O)N3CCCC3)ccc21	i

Screening data deposited in PubChem by National Center for Advancing Translational Sciences (NCATS).
